Assay [1] is described as follows: Cell Viability - BJ (AID 421; calls by dose curve;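 also: potency is read from the fitted curve at half-maximal effect; cells exposed to compound for 40 hours at 37 °C before readout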). The following applies: BJ fibroblast viability, qHTS. In outline: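 Cytotoxicity in human BJ foreskin fibroblasts is scored as loss of cellular ATP after a 40-hour exposure, measured by luciferase luminescence. Controls are DMSO and 100 uM tamoxifen.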
(In general: Quantitative high-throughput screening tests each substance at several concentrations.)

Assay [2] is described as follows: Cell Viability - Jurkat (AID 426;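 active = dose-dependent loss of cell ATP signal giving a full or clear fitted curve, ranked by lower potency value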;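 also: potency is read from the fitted curve at half-maximal effect; cells exposed to compound for 40 hours at 37 °C before ATP read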). The following applies: qHTS. The gist of the method:
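Cells of the human T-cell leukemia line Jurkat (E6-1) are seeded at 5000 per well, treated with compound across a concentration range for 40 hours at 37 °C, then lysed with CellTiter-Glo; luminescence reports ATP.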

A short description of assay [3]: Cell Viability - HepG2 (AID 433; calls by dose curve;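 also: potency is read from the fitted curve at half-maximal effect; potency for ATP loss meaning cytotoxicity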). The note with it: qHTS. In outline: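 Read-out is luciferase-based quantitation of cellular ATP as a measure of viable HepG2 cells after 40 h treatment at 37 °C. Signal decrease is scaled between DMSO-only and 100 uM tamoxifen controls, with AC50 fitted by the Hill equation.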
Assay [4] in a line: Cell Viability - MRC5 (AID 434; calls by dose curve;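 also: potency is read from the fitted curve at half-maximal effect; potency reflects cytotoxicity seen as loss of intracellular ATP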). The note with it: MRC5 lung fibroblast viability, qHTS. The gist of the method:
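AC50 values come from Hill-equation fits of intracellular ATP loss, measured by CellTiter-Glo luminescence. Normal lung fibroblasts (MRC5) had 40 hr compound treatment at 37 C, normalized between DMSO and 100 uM tamoxifen.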

Assay [5] in a line: Cell Viability - SK-N-SH (AID 435; calls by dose curve;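 also: potency is read from the fitted curve at half-maximal effect; compound exposure lasted 40 h at 37 °C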). The following applies: SK-N-SH neuroblastoma cell viability qHTS. The gist of the method: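 Luminescent ATP signal served as the viability read-out after 40 hours of compound treatment of human neuroblastoma SK-N-SH cells. Concentration-response data, scaled between DMSO and 100 uM tamoxifen, gave AC50 values by standard Hill modeling.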
Assay [6] is described as follows: Cell Viability - N2a (AID 540).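 Also: plate controls were DMSO alone for no effect and tamoxifen control for full effect; nearly all actives have a fitted effect of over 45% in size.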 The note with it: N2a mouse neuroblastoma cell viability; at 92.2 µM (top of the series). The gist of the method:
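Cytotoxicity was scored as loss of cellular ATP in N2a cells, a mouse neuroblastoma line. Compounds are applied in a qHTS concentration series for 40 hr at 37 °C.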

The nature of assay [7]: Cell Viability - NIH 3T3 (AID 541).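 Also: plate controls were DMSO alone for no effect and tamoxifen positive control for full effect; nearly all actives have a fitted effect of over 25% in size.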 The note with it: NIH 3T3 cell viability, qHTS; at 92.2 µM (top of the series). The gist of the method: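 Cells seeded at 1000/well, rested 5 hr at 37 °C, then dosed and incubated 40 hr at 37 °C. CellTiter-Glo added, 20 min room temperature, luminescence read. AC50 by Hill fit.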
Assay [8] is described as follows: Cell Viability - HUV-EC-C (AID 542). Also: potency is read from the fitted curve at half-maximal effect; nearly all actives have a fitted effect of over 35% in size. The note with it: HUV-EC-C endothelial cell viability, qHTS. The gist of the method:
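Cells were seeded at 1000 per well and incubated 5 hr at 37 °C before compound addition. After 40 hr at 37 °C, CellTiter-Glo reagent was added for 20 min and luminescence read. AC50 values came from Hill-equation modelling.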

Assay [9] is described as follows: Cell Viability - H-4-II-E (AID 543). Also: potency is read from the fitted curve at half-maximal effect; nearly all actives have a fitted effect of over 35% in size. The note with it: H-4-II-E rat hepatoma viability. In outline: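 Cells seeded at 1500 per well and rested 5 hr; compounds added; 40 hr incubation at 37 °C; CellTiter-Glo added, 20 min at room temperature; luminescence read. Hill-equation fits gave AC50.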
The nature of assay [10]: Cell Viability - SH-SY5Y (AID 544). Also: potency is read from the fitted curve at half-maximal effect; nearly all actives have a fitted effect of over 55% in size. The note with it: SH-SY5Y neuroblastoma cell viability. In outline: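 Cells were plated at 1500 per well and allowed 5 hr at 37 °C. Compounds were added across a concentration range and incubated 40 hr at 37 °C. CellTiter-Glo was added for 20 min at room temperature before luminescence reading.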
Assay [11] can be described thus: Cell Viability - Renal Proximal Tubule (AID 545). Also: nearly all actives have a fitted effect of over 40% in size. The following applies: renal proximal tubule cells viability, primary cells of rat origin; at 91.7 µM (top of the series). The gist of the method: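 Luminescent ATP signal (CellTiter-Glo) served as the viability read-out after 40 hr compound exposure of freshly isolated rat proximal tubule cells at 37 °C. Concentration-dependent ATP loss was fitted with the Hill equation to give AC50.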

Assay [12] is described as follows: Cell Viability - Mesenchymal (AID 546).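 Also: potency is read from the fitted curve at half-maximal effect; cells exposed to compound for 40 hours before reading.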 The following applies: mesenchymal cells viability, qHTS. In outline: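 CellTiter-Glo luminescence (intracellular ATP, 20 min room temperature) after 40 hr compound exposure at 37 °C of 1000 glomerulus-derived human kidney mesenchymal cells/well; AC50 values obtained by fitting qHTS concentration-response data to the Hill equation.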

Assay [13] can be described thus: Cellular Toxicity (caspase-3) HepG2 (AID 654).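 Also: cells exposed to compound for 16 hours before reading; 0% = DMSO alone and 100% = caspase signal from 100 µM tamoxifen.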 The note with it: HepG2 caspase-3 activation, luminescence, 0% = DMSO only, 100% = tamoxifen; series mostly up to 92.2 µM. In outline:
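Caspase 3/7 activation in HepG2 is measured as rising luminescence after a 16 hr treatment at 37 °C. Values are scaled between DMSO basal and 100 uM tamoxifen, and AC50 is fitted with the Hill equation.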

Assay [14] in a line: Cellular Toxicity (caspase-3) Jurkat (AID 655).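 Also: cells exposed to compound for 16 h at 37 °C before reading.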 The following applies: Jurkat caspase-3 activation, luminescence, DMSO = 0%, tamoxifen = 100%; series mostly up to 92.2 µM. The gist of the method:
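5000 Jurkat cells/well; compound 16 hr, 37 °C; Caspase-Glo 3/7 added, 20 min RT; luminescence read. Norm: DMSO = 0%, tamoxifen 100 uM = 100%. AC50, Hill model.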

Assay [15] is described as follows: Cellular Toxicity (caspase-3) HUV-EC-C (AID 656). The following applies: HUV-EC-C cells, caspase-3 activation (apoptosis), vehicle = 0, 100 µM tamoxifen = 100%; series mostly up to 92.2 µM. The gist of the method:
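qHTS; HUV-EC-C, 1000 cells/well; 5 hr settle, 16 hr cmpd, 37°C; Caspase-Glo 3/7, 20 min RT; luminescence. Norm: DMSO = 0%, tamoxifen 100 uM = 100%. Hill-fit AC50.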

The nature of assay [16]: Cellular Toxicity (caspase-3) SHSY5Y (AID 657).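 Also: cells exposed to compound for 16 hours at 37 °C.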 The following applies: SH-SY5Y caspase-3 activation, DMSO zero, 10 µM staurosporine = 100%; series mostly up to 91.7 µM. In outline: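 qHTS, SH-SY5Y, 1500 cells/well, 5 h pre-incubation 37 °C; compound 16 h 37 °C; Caspase-Glo 3/7 1 h RT; luminescence. Norm.: DMSO = 0, 10 uM staurosporine = 100%. Hill fit → AC50.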
A short description of assay [17]: Cellular Toxicity (caspase-3) BJ (AID 658).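 Also: cells exposed to compound for 16 hours.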 The following applies: BJ fibroblasts, luminescence, normalized: DMSO 0%, staurosporine 100%; series mostly up to 91.7 µM. In outline: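 Caspase-Glo 3/7 luminescence, read 1 hr after reagent at room temperature, in normal BJ fibroblasts exposed 16 hours at 37 °C. AC50 values from Hill-equation concentration-response, scaled between DMSO basal and 10 uM staurosporine as 100%.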

Assay [18] in a line: Cellular Toxicity (caspase-3) MRC-5 (AID 659). The note with it: MRC-5 cells, luminescence, normalized: DMSO 0%, 10 µM staurosporine 100%; series mostly up to 91.7 µM. The gist of the method: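 Luminescent Caspase-Glo 3/7 read-out (1 h, room temperature) after a 16 h, 37 °C compound exposure of MRC-5 lung fibroblasts at 1500 cells/well. Concentration-response AC50 from Hill equation; 0% DMSO, 100% 10 uM staurosporine.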

Assay [19] is described as follows: Cellular Toxicity (caspase-3) Mesangial (AID 660).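 Also: combined caspase 3 and 7 activity read by Caspase-Glo luminescence; cells exposed to compound for 16 h before the caspase read.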 The following applies: mesangial cells, normalized: DMSO 0%, 100 µM tamoxifen 100%; series mostly up to 91.7 µM. The gist of the method: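 Seed cells derived from normal human renal glomeruli, incubate 5 h, add compounds across concentrations and incubate 16 h at 37 °C. Caspase 3/7 activation is then quantified by luciferase light, with AC50 derived by Hill modeling.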

SMILES strings stand for the structures. Unmarked numbers belong to inactive results. Inconclusive results are not listed. The source made the active and inactive calls. Unless noted, calls follow the shape of the dose curve; as a rule, active = well fitted curve in the direction sought with a large enough effect; inconclusive = small, poorly fitted or top-dose-only effect, or another doubt; inactive = no such curve, though single readings can be large; an effect the other way counts as inactive or inconclusive.

Take `O=C1c2c(O)ccc([N+](=O)[O-])c2C(=O)c2c([N+](=O)[O-])ccc(O)c21`: the Potency in assay [1] was 28.5 µM (active); in [2] it was 25.8 µM (active); in assay [3], 27.4 µM (active); in [4], 30.1 µM (active); in assay [5] it was 28.8 µM (active); in assay [8], 31.6 µM (active). Moreover, the Potency is 31.6 µM (active) in [9], 25.1 µM (active) in assay [10] and 31.6 µM (active) in assay [12]. The activity change, negative = cytotoxicity in assay [6] is -111% (active); in assay [7] it was -139% (active); in [11], -107% (active). Further, the call in assay [13], in assay [14], in assay [15], in assay [16], in [17] and in assay [18] was inactive. Moreover, in assay [19], the call was inactive.

Source of the values: PubChem BioAssay (NCATS).
